# In PubChem BioAssay AID2018 (Sanford-Burnham Center for Chemical Genomics, 2009):
# Among all 1,200 compounds or so, about 600 (50%) were called active. The set was probably picked from earlier hits. Some of the results follow. Entries with a potency or affinity are not part of this list. Unmarked numbers belong to inactive results. Rule as the data show it: active = inhibition above about 42%; inactive = the rest.
# Target: SUMO-conjugating enzyme UBC9 (Homo sapiens) (UniProt P63279)
# Assay: blockers of UBC9-mediated SUMO conjugation – biochemical, AlphaScreen, SUMOylation inhibitor project, confirmation (AID 2018)
# Details: AlphaScreen in vitro SUMOylation assay; at 35 µM; hits give high values
# Sequence of SUMO-conjugating enzyme UBC9 (Homo sapiens) (P63279 whole entry, looked up): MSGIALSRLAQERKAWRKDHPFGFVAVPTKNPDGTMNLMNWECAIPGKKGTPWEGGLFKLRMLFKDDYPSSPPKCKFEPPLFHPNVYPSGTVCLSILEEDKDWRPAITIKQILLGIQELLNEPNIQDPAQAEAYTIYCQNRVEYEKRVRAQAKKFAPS
row,Structure (SMILES),inhibition
1,c1ccc2c3c(cc(N4CCOCC4)c2c1)OC1(N2CCOCC2)CCCCC1O3 (centres undefined),92% (active)
2,COc1cccc(-c2[nH]nc3c2C(c2ccsc2)C(C#N)=C(N)O3)c1 (centres undefined),24.1%
3,CCOC(=O)NC(=O)COC(=O)c1ccc(O)cc1,24.8%
4,Cc1cccc(-c2n[nH]c(=S)n2/N=C/C=C/c2ccco2)c1,37.5%
5,CSc1ccc(-c2cc(=O)c3ccccc3o2)cc1,-11%
6,CCOC(=O)C1CC(=O)c2cc(OC)c(OC)cc2C1 (centres undefined),12.9%
7,CC(C)CC(=O)Nc1ccc2oc(-c3cccnc3)nc2c1,16.9%
8,Cc1ccc(O)c(CNc2cccc3cccnc23)c1,49.6% (active)
9,Cc1ccc(-n2c(-c3cc(-c4ccco4)[nH]n3)n[nH]c2=S)c(Br)c1,57% (active)
10,S=C(Nc1cccc(Cl)c1)Nc1ccc2cn[nH]c2c1,7.2%
11,CCOc1cc(CNc2ccccc2SC)ccc1O,65.8% (active)
12,O=c1c2cc(N3CCOCC3)ccc2[nH]c(=S)n1Cc1ccccn1,2.9%
13,Nc1c(C(=O)Nc2ccc(F)cc2)sc2nc(-c3ccco3)ccc12,35.1%
14,CCC(=O)OCCNc1cc(Sc2nccn2C)c2nonc2c1[N+](=O)[O-],24.5%
15,Cc1ccc(-c2cc(C(=O)N/N=C/c3ccc([N+](=O)[O-])o3)c3ccccc3n2)o1,30.3%
16,O=C(c1csc(Nc2cccc3ccccc23)n1)N1CCCC1,19.2%
17,O=C(Nc1ccccc1-c1nc2ccccc2s1)c1cccnc1Cl,18.7%
18,Cc1cc(=O)n2[nH]c(N)c(N=Nc3ccccc3F)c2n1,12.9%
19,CN1CCCc2cc3c(C(F)(F)F)cc(=O)oc3nc21,-9%
20,O=C1C=C(O)CC(c2ccco2)C1 (centres undefined),47.7% (active)
21,N#Cc1c2ccc(OCC(N)=O)cc2n2ccccc12,56.5% (active)
22,CCOc1ccc(C=Nc2cccc3ncccc23)cc1,23.5%
23,S=c1[nH]nc(-c2ccncc2)n1/N=C/c1ccccc1Cl,20.2%
24,N#CC(C(=O)NC1CC1)c1nc2ccccc2nc1N1CCCC1 (centres undefined),29%
25,CCCS(=O)(=O)c1c(S(=O)(=O)CCC)c2c(N)cccn2c1C(=O)c1ccc(Br)cc1,23.1%
26,CN1C(=O)c2cccc3c(S(=O)(=O)NCCc4ccccc4)ccc1c23,-13%
27,COc1ccccc1CCn1c(N)c(C#N)c2nc3ccccc3nc21,22.4%
28,COCCn1c(N)c(C(=O)OCc2ccccc2)c2nc3ccccc3nc21,-26.1%
29,Cc1[nH]n(-c2ccccc2)c(=O)c1/C=N/N(C)c1ccccc1,73% (active)
